Laboratory results as given in the supplement of paper PMC6607015.
Structures can show the parent of a compound that is named as a salt.

Assays:
Conditions in all cases: compound concentration in added solution (µM; 5 µl added to 20 µl cells): 10; 18 h
A431 [1] = test: LBPA endosome anti-LBPA integrated intensity (sum per cell), Z-score; higher = more LBPA staining
Summary of the method: (§1)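 Each value is a Z-score normalised in AcuityXpress from per-cell integrated LBPA or filipin intensity, taken over the whole cell or within LBPA endosomes. Duplicate 384-well imaging plates held 5 µl of 10 µM compound solution, onto which 3,500 HeLa MZ or A431 cells in 20 µl were seeded per well. After 18 h the cells were fixed in 4% PFA, stained with 6C4 anti-LBPA antibody, filipin, propidium iodide and CellTracker green, imaged four times per well at 20× and segmented in MetaXpress.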

HeLa MZ [2] = test: as above
Summary of the method: as §1

A431 [3] = test: whole-cell filipin (free cholesterol) integrated intensity, Z-score; higher = more cholesterol staining
Summary of the method: as §1

HeLa MZ [4] = test: as above
Summary of the method: as §1

A431 [5] = test: filipin (cholesterol) integrated intensity within LBPA endosomes, Z-score; higher = more cholesterol in LBPA endosomes
Summary of the method: as §1

HeLa MZ [6] = test: as above
Summary of the method: as §1

Compound	LBPA endosome anti-LBPA integrated intensity (z-score) (A431 [1])	LBPA endosome anti-LBPA integrated intensity (z-score) (HeLa MZ [2])	whole-cell filipin (z-score) (A431 [3])	whole-cell filipin (z-score) (HeLa MZ [4])	filipin (z-score) (A431 [5])	filipin (z-score) (HeLa MZ [6])
O=c1cc(-c2ccc(O)c(O)c2)oc2cc(O)cc(O)c12 [Luteolin]	-0.401	0.459	-0.523	-0.0366	-0.468	-0.425
CN(C)CCC(c1ccccc1)c1ccccn1 (stereo not drawn) [Pheniramine maleate]	-0.513	0.0628	-0.745	-0.51	-0.53	-0.436
C[C@@]1(O)CCOC(=O)C1 [Mevalonic-D, L acid lactone]	-0.324	-0.057	-0.441	0.0668	-0.408	-0.457
c1ccc(CN(CC2=NCCN2)c2ccccc2)cc1 [Antazoline hydrochloride]	-0.107	0.686	-0.0849	0.249	-0.0343	0.301
Cc1cc(C(=O)NNCc2ccccc2)no1 [Isocarboxazid]	-0.549	-1.31	-0.396	-0.63	-0.553	-0.513
O=C(NCCN1CCOCC1)c1ccc(Cl)cc1 [Moclobemide]	-0.577	-0.12	-0.751	-0.413	-0.499	-0.447
CC(C)(S)[C@@H](N)C(=O)O [Penicillamine]	-0.535	-0.589	-0.551	-0.607	-0.469	-0.553
CC1CNc2c(cccc2S(=O)(=O)N[C@@H](CCCNC(=N)N)C(=O)N2CC[C@@H](C)C[C@@H]2C(=O)O)C1 (stereo partly drawn) [Argatroban]	-0.429	-0.462	-0.724	0.346	-0.455	-0.335
CCCCCCC[N+](CC)(CC)CCCCc1ccc(Cl)cc1 [Clofilium tosylate]	-0.496	-0.791	-0.98	-1.56	-0.614	-0.77
Nc1ccc(S(N)(=O)=O)cc1 [Sulfanilamide]	-0.59	-0.84	-0.27	0.397	-0.496	-0.373
CC(=O)N(CC(O)CN(C(C)=O)c1c(I)c(C(=O)NCC(O)CO)c(I)c(C(=O)NCC(O)CO)c1I)c1c(I)c(C(=O)NCC(O)CO)c(I)c(C(=O)NCC(O)CO)c1I (stereo not drawn) [Iodixanol]	-0.538	-0.533	-0.268	-0.245	-0.464	-0.482
CCCc1nc(C)c2c(=O)nc(-c3cc(S(=O)(=O)N4CCN(CC)CC4)ccc3OCC)[nH]n12 [Vardenafil]	-0.314	1.35	0.127	0.375	-0.156	0.224
CN(C)CCN(Cc1ccccc1)c1ccccn1 [Tripelennamine hydrochloride]	-0.213	1.28	0.0432	0.362	-0.29	0.335
CC1=C(CC(=O)O)c2cc(F)ccc2/C1=C\c1ccc([S+](C)[O-])cc1 (stereo not drawn) [Sulindac]	-0.696	-1.83	-0.98	-1	-0.655	-0.701
CC(C)(C)NC[C@H](O)COc1cccc2c1CCCC2=O [(-) -Levobunolol hydrochloride]	-0.264	1.1	-0.125	-0.19	-0.327	0.118
CCN1CCC[C@H]1CNC(=O)c1c(O)c(Cl)cc(Cl)c1OC [Raclopride]	-0.484	-0.235	-0.93	-0.588	-0.489	-0.47
NC(CO)C(=O)NNCc1ccc(O)c(O)c1O (stereo not drawn) [Benserazide hydrochloride]	-0.379	0.144	-0.376	-0.254	-0.42	-0.5
Cc1cccc(C)c1NC(=O)CN1CCN(CCCC(c2ccc(F)cc2)c2ccc(F)cc2)CC1 [Lidoflazine]	3.2	1.66	1.3	0.566	2.57	2.52
O=C(CCCN1CCN(c2ccccn2)CC1)c1ccc(F)cc1 [Azaperone]	-0.0879	0.592	0.0723	0.216	-0.168	0.329
CC(=O)Oc1cccc2c1C(=O)c1c(OC(C)=O)cc(C(=O)O)cc1C2=O [Diacerein]	-0.503	-0.299	-0.484	0.525	-0.459	-0.327
COc1ccc(-c2cc(=S)ss2)cc1 [Anethole-trithione]	-0.536	-0.179	-0.0973	0.207	-0.447	-0.257
CC(=O)O[C@]1(C(C)=O)CC[C@H]2[C@@H]3C=C(Cl)C4=CC(=O)CC[C@]4(C)[C@H]3CC[C@@]21C [Chlormadinone acetate]	0.021	2.23	0.739	1.32	0.102	0.534
CCN(CC)CC#CCOC(=O)C(O)(c1ccccc1)C1CCCCC1 (stereo not drawn) [Oxybutynin chloride]	0.579	1.7	0.833	0.613	0.892	1.15
